Source: PubChem BioAssay (NCI)
This is part of a sample that, as a whole, favours compounds with a hit. Of some 83,000 tested, about 20% had one in any assay.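 Results are percent growth after 48 hours of single-concentration exposure. 100 means growth as in untreated cells, lower positive values show inhibition; negative values down to -100 show cell death.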 Activity calls are given as the source filed them. How the source made its calls: active means growth percent below 10; inactive means the rest.

How the values were obtained:
Assay in all cases: NCI-60 one-dose screen, 48 h (100 = growth as untreated, 0 = no growth, -100 = all killed)
Conditions in all cases: 10 µM unless noted
[1] = system: HCT-15 colon
[2] = system: HT29 colon
[3] = system: SNB-19 CNS
[4] = system: U251 CNS
[5] = system: PC-3 prostate
[6] = system: SK-MEL-5 melanoma
[7] = system: UACC-62 melanoma
[8] = system: LOX IMVI melanoma
[9] = system: SK-MEL-2 melanoma
[10] = system: EKVX NSCLC
[11] = system: SN12C renal
[12] = system: UO-31 renal
[13] = system: TK-10 renal
[14] = system: ACHN renal
[15] = system: CAKI-1 renal
[16] = system: A498 renal
[17] = system: CCRF-CEM leukemia
[18] = system: MOLT-4 leukemia
[19] = system: SK-MEL-28 melanoma

Measured: growth

COc1ccc(Nc2[nH]n3c(=O)cc(C)nc3c2C(N)=O)c(OC)c1
inactive: [1] 102% | [2] 92.2% | [3] 96% | [4] 94.1% | [5] 99.7% | [6] 98.1% | [7] 84% | [8] 95.6% | [9] 94% | [10] 101% | [11] 96.6% | [12] 87.5% | [13] 88.2% | [14] 96.8% | [15] 90.2% | [16] 86.1% | [17] 101% | [18] 116%

Cc1ccc(-c2cc3nc(C(Cl)Cl)nc(-c4ccccc4C)n3n2)cc1
active: [2] 8.13%
inactive: [1] 33.2% | [3] 70.2% | [4] 46.3% | [5] 43.1% | [6] 82.6% | [7] 59.7% | [19] 89.1% | [9] 94.5% | [10] 71.1% | [11] 86.7% | [12] 75.3% | [13] 54.8% | [14] 49.1% | [15] 48.1% | [16] 74.4% | [17] 96.1% | [18] 62.9%

COc1cc(Nc2nc(N[C@H]3CCCC[C@@H]3N)nc3cc[nH]c(=O)c23)cc(OC)c1
active: [2] 7.69% | [8] -66.8% | [17] -2.71% | [18] 3.76%
inactive: [1] 60.9% | [3] 37.4% | [4] 44.3% | [5] 44.6% | [6] 57.7% | [7] 41.2% | [9] 41.7% | [11] 33.2% | [12] 47.7% | [13] 66.5% | [14] 44.7% | [15] 51.4% | [16] 12.4%

S=c1[nH]nc(-c2cc3ccc2CCc2ccc(cc2)CC3)n1-c1ccccc1
inactive: [1] 89.7% | [2] 90.8% | [3] 93.3% | [4] 94.5% | [5] 83.9% | [6] 96.5% | [7] 76.2% | [8] 98% | [9] 105% | [10] 93.4% | [11] 91.4% | [12] 92.9% | [14] 100% | [15] 87.2% | [16] 90.2% | [17] 95.8% | [18] 92.7%
active: [13] -61.5%

O=C(CN1CCN(c2cc3c(cc2F)c(=O)c(C(=O)N/N=C/c2ccccc2O)cn3C2CC2)CC1)N/N=C\c1ccccc1O
inactive: [1] 18.4% | [2] 39.2% | [3] 29.9% | [4] 24.8% | [5] 30.3% | [9] 33.2% | [10] 23% | [13] 43.2% | [14] 13.5% | [16] 86.1%
active: [6] -47.5% | [7] 0.0993% | [8] 2.01% | [12] 4.8% | [15] 5.22% | [17] 8.24% | [18] 9.45%

N#Cc1c(Nc2ccccc2)nc2n(c1=O)-c1ccccc1Sc1ccccc1-2
inactive: [1] 90.3% | [2] 84.1% | [3] 77.9% | [4] 89.4% | [5] 61.3% | [6] 68.1% | [7] 69.1% | [8] 83.9% | [9] 86.9% | [10] 73% | [11] 77.7% | [12] 53.4% | [13] 105% | [14] 68.3% | [15] 70.8% | [16] 90.2% | [17] 63.4% | [18] 51.9%

COc1ccc(NC(=O)c2cc(OC)c(OC)c(OC)c2)cc1O
inactive: [1] 35% | [2] 10.7% | [3] 52.1% | [4] 40.4% | [5] 25.9% | [6] 22.8% | [7] 30.8% | [8] 43.3% | [10] 97.1% | [11] 43.4% | [12] 66.8% | [13] 88.9% | [14] 57.6% | [15] 46.8% | [16] 46% | [18] 64.4%

Cc1ccc(S(=O)(=O)/C(=C\c2ccc(Cl)cc2)C(=O)c2ccccc2)cc1
inactive: [1] 100% | [2] 123% | [3] 95.7% | [4] 102% | [5] 96.4% | [6] 103% | [7] 101% | [8] 104% | [19] 100% | [11] 98.9% | [12] 90.1% | [13] 124% | [14] 109% | [15] 87.3% | [16] 99.4% | [17] 97.7% | [18] 99.1%

COc1ccc(/C(C#N)=C/c2cc(OC)c(OC)c(OC)c2)cc1
inactive: [1] 31.1% | [3] 66.3% | [4] 34.4% | [5] 43.1% | [6] 14.8% | [7] 39% | [8] 50.3% | [11] 58.4% | [12] 55% | [13] 68.3% | [14] 49.4% | [15] 50% | [16] 33.6% | [17] 26.8% | [18] 32.3%
active: [2] 9.49%

Cc1ccc(S(=O)(=O)Nc2c(Br)cc(Br)cc2C(N)=O)cc1
inactive: [1] 103% | [2] 128% | [3] 90.2% | [4] 106% | [5] 96.3% | [6] 99.9% | [7] 98.5% | [8] 102% | [19] 100% | [11] 101% | [12] 91.9% | [13] 161% | [14] 101% | [15] 103% | [16] 107% | [17] 95.1%

CCCCCCCCN(CCCCCCCC)CCCCCCNc1cc(OC)cc2cccnc12
inactive: [1] 109% | [2] 28.1% | [3] 94.1% | [4] 84.9% | [5] 67.2% | [6] 103% | [7] 110% | [8] 32.3% | [9] 105% | [10] 87.4% | [11] 63.4% | [12] 55.2% | [14] 91.4% | [15] 72% | [16] 110% | [18] 50%
active: [17] -59%

CC12CCCC(CC(=O)c3[nH]c4ccccc4c31)C2 (configuration not stated)
inactive: [1] 26.6% | [2] 13.2% | [3] 27.9% | [4] 24.9% | [5] 22.5% | [7] 37.4% | [8] 36.2% | [9] 30% | [10] 42.1% | [11] 51.8% | [12] 51.4% | [13] 75.4% | [14] 52.6% | [15] 41.7% | [17] 16.6% | [18] 29.5%
active: [6] 6.25% | [16] -6.37%

O=[N+]([O-])c1cccc(-c2nc3sccn3c2-c2ccnc(NCCCNS(=O)(=O)c3ccc(C(F)(F)F)cc3)n2)c1
inactive: [1] 17.6% | [2] 36.8% | [3] 69% | [4] 60.9% | [5] 12% | [8] 17.6% | [9] 25.3% | [10] 38.1% | [11] 35.4% | [12] 12.5% | [14] 22.6% | [15] 21.1% | [16] 25% | [17] 14.5%
active: [6] -45.5% | [7] -13.2% | [18] 7.2%

C/C=C(\C)C(C(=O)NC1CCCCC1)N(C(=O)C1CCc2cc(F)ccc2O1)c1ccc(Cl)cc1 (configuration not stated)
inactive: [1] 101% | [2] 98.7% | [3] 97.8% | [4] 102% | [5] 94.5% | [6] 97.2% | [7] 92.3% | [8] 94.1% | [9] 103% | [10] 94.2% | [11] 106% | [12] 92.6% | [13] 96.2% | [14] 115% | [16] 109% | [17] 101% | [18] 95.4%

CC[N+](CC)=c1cc2oc3cc(N(C)C)ccc3nc-2cc1C
active: [4] 1.74% | [6] 7.58% | [10] 3.38% | [11] 6.42%
inactive: [1] 47.4% | [2] 28.3% | [3] 31.8% | [5] 10.8% | [7] 62.7% | [8] 16.8% | [9] 19.4% | [12] 39.6% | [13] 54.6% | [14] 73% | [15] 46.7% | [16] 99.2% | [17] 28.2% | [18] 21.8%

ClC(Cl)c1nc(-c2ccccc2)nc2cc(-c3ccccc3)nn12
inactive: [3] 55.7% | [4] 14.6% | [5] 35.4% | [6] 90.4% | [7] 62.8% | [19] 107% | [9] 103% | [10] 58.6% | [11] 72.1% | [12] 58.7% | [13] 21.6% | [14] 46.2% | [15] 50.6% | [16] 80.7% | [18] 101%
active: [1] 7.78% | [2] 2.11%

N/C(=N\C(N)=N\c1nc2ccccc2s1)c1ccncc1
inactive: [1] 35.3% | [2] 27.7% | [3] 69.5% | [4] 71% | [5] 73.9% | [6] 59% | [8] 55.8% | [19] 66.9% | [9] 41% | [10] 78.9% | [11] 72.6% | [12] 64.2% | [13] 109% | [14] 75.8% | [15] 44.9% | [17] 63% | [18] 45.2%

N=C(N)c1ccc(-c2ccc(-c3cncc4ccccc34)s2)cc1F
inactive: [19] 85.7% | [16] 73.8%
active: [1] -80.6% | [2] -91.7% | [3] -76.1% | [4] -92.3% | [5] -93.6% | [6] -99.1% | [7] -91.3% | [9] -40.4% | [10] -77% | [11] -93.1% | [12] -87.3% | [14] -97.5% | [18] -24.6%
